Test results from the supplement of paper PMC10849652.
The full data set covers some 8,800 targets. This sample favours those with a hit. About 0.5% of all pairs of compound and target were hits. Unmarked numbers belong to inactive results.

What was measured:
Assay in all cases: log2 fold change, soluble protein after heating vs DMSO (PISA); higher = thermal stabilisation; K562 lysate, 10 uM; active = over 0.2 and 3.5 SD of the protein, either way, in both replicates (recomputed)
[1] = compound: CN1CC[C@H](c2c(O)cc(O)c3c(=O)cc(-c4ccccc4Cl)oc23)[C@H](O)C1 [alvocidib]
How it was run: (§1)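 Pellets of K562 cells were dounce-homogenised in PBS pH 7.4 with 1 mM MgCl2, and the crude extract was held at 1 mg/mL protein for a 30 min treatment with 10 μM compound. Aliquots were heated for 3 min over 48°C-58°C and pooled before NP-40 was added to 0.5% at 4°C. The supernatant from 21,000xg for 90 min was quantified by TMTpro 16plex LC-MS/MS with channel sums equalised. Values are reported from duplicates as log-two fold change in thermal stability relative to solvent controls.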

[2] = compound: CN1CCc2c(c3ccccc3n2Cc2ccc(C(=O)NO)cc2)C1 [Tubastatin A]
How it was run: as §1

[3] = compound: CNC(=O)C1=CC=CC=C1NC2=NC(=NC=C2Cl)NC3=C(C=C(C=C3)N4CCOCC4)OC
How it was run: as §1

[4] = compound: CNC(=O)c1ccc(Nc2ncc(C(F)(F)F)c(NCc3nccnc3N(C)S(C)(=O)=O)n2)cc1 [defactinib]
How it was run: as §1

[5] = compound: CNc1nc(-c2ccc3c(N)n[nH]c3c2)cc(N2C[C@@H](C(=O)NC3CCCCC3)CC[C@H]2C)n1
How it was run: as §1

[6] = compound: COC(=O)N[C@@H](C)CNc1nccc(-c2cn(C(C)C)nc2-c2cc(Cl)cc(NS(C)(=O)=O)c2F)n1 [encorafenib]
How it was run: as §1

[7] = compound: COC(=O)[C@H](CCSC)NC(=O)C1=C(C=C(C=C1)NC[C@H](CS)N)C2=CC=CC=C2
How it was run: as §1

[8] = compound: COc1cc(Nc2ncc3c(n2)-c2ccc(Cl)cc2C(c2c(F)cccc2OC)=NC3)ccc1C(=O)O [alisertib]
How it was run: as §1

[9] = compound: COc1cc2nc(-c3cc(F)ccc3O)nc(N[C@@H]3CNC[C@H]3C(C)(C)O)c2cc1OC
How it was run: as §1

[10] = compound: COc1cc2ncnc(Nc3ccc(F)c(Cl)c3)c2cc1OCCCN1CCOCC1 [gefitinib]
How it was run: as §1

[11] = compound: CS(=O)(=O)CCNCc1ccc(-c2ccc3ncnc(Nc4ccc(OCc5cccc(F)c5)c(Cl)c4)c3c2)o1 [lapatinib]
How it was run: as §1

[12] = compound: CS(=O)(=O)N1CCN(Cc2cc3nc(-c4cccc5[nH]ncc45)nc(N4CCOCC4)c3s2)CC1 [pictilisib]
How it was run: as §1

[13] = compound: C[C@@H](Oc1cc(-c2cnn(C3CCNCC3)c2)cnc1N)c1c(Cl)ccc(F)c1Cl [crizotinib]
How it was run: as §1

[14] = compound: C[C@H](C1=CC=C(C=C1)C(=O)NC2=C3C=CNC3=NC=C2)N
How it was run: as §1

[15] = compound: C[C@H](Nc1ncnc2nc[nH]c12)c1cc2cccc(Cl)c2c(=O)n1-c1ccccc1 [duvelisib]
How it was run: as §1

[16] = compound: Cc1cc(Nc2cc(CN3CCOCC3)c3nc(C)c(Cc4ccc(Cl)cc4F)n3n2)n[nH]1 [gandotinib]
How it was run: as §1

[17] = compound: Cc1cc(Nc2cc(N3CCN(C)CC3)nc(Sc3ccc(NC(=O)C4CC4)cc3)n2)n[nH]1 [tozasertib]
How it was run: as §1

[18] = compound: Cc1ccc(-n2nc(C(C)(C)C)cc2NC(=O)Nc2ccc(OCCN3CCOCC3)c3ccccc23)cc1 [doramapimod]
How it was run: as §1

[19] = compound: Cc1ccc(NC(=O)c2ccc(CN3CC[C@H](N(C)C)C3)c(C(F)(F)F)c2)cc1Nc1nccc(-c2cncnc2)n1 [bafetinib]
How it was run: as §1

[20] = compound: Cc1cccc(CC(=O)N2CCc3c2ccc(-c2cn(C)c4ncnc(N)c24)c3F)n1
How it was run: as §1

UniProt Q9UBU7, sequence (Q9UBU7 whole entry, looked up): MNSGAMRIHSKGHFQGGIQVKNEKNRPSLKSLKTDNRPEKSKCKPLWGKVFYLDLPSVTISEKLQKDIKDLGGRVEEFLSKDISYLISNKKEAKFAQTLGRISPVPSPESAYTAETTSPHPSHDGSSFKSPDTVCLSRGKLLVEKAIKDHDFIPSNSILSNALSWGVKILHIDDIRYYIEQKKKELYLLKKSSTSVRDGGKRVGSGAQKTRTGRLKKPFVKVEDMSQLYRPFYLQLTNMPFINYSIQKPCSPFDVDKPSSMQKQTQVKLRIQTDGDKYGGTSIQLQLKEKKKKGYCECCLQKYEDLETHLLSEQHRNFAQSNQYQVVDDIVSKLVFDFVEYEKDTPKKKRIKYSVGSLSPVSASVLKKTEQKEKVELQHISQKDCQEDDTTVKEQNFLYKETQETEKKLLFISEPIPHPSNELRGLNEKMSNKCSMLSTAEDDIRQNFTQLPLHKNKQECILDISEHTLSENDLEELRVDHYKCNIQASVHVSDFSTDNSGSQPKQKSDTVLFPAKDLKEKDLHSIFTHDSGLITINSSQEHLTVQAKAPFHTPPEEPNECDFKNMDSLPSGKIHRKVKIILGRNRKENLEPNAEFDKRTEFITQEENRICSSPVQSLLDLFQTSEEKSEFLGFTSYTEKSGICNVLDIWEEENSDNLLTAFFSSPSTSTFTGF
UniProt O95628, sequence (O95628 whole entry, looked up): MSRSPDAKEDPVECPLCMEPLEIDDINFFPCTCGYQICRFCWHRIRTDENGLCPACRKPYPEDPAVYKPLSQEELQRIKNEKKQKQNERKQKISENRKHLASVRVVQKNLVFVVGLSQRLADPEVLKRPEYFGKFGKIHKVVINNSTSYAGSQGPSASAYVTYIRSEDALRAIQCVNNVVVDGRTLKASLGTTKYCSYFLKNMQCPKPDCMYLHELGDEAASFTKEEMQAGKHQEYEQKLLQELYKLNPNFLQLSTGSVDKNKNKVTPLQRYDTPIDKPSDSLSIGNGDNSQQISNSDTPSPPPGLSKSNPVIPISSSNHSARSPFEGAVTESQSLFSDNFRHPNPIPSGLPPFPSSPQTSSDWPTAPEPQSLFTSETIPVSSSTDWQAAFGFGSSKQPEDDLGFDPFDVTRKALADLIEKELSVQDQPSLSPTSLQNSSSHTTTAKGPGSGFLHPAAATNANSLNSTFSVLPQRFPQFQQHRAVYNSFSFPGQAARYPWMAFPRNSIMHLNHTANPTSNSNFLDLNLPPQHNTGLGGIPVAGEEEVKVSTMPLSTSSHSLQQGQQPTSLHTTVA
UniProt Q8IWV2, sequence (Q8IWV2 whole entry, looked up): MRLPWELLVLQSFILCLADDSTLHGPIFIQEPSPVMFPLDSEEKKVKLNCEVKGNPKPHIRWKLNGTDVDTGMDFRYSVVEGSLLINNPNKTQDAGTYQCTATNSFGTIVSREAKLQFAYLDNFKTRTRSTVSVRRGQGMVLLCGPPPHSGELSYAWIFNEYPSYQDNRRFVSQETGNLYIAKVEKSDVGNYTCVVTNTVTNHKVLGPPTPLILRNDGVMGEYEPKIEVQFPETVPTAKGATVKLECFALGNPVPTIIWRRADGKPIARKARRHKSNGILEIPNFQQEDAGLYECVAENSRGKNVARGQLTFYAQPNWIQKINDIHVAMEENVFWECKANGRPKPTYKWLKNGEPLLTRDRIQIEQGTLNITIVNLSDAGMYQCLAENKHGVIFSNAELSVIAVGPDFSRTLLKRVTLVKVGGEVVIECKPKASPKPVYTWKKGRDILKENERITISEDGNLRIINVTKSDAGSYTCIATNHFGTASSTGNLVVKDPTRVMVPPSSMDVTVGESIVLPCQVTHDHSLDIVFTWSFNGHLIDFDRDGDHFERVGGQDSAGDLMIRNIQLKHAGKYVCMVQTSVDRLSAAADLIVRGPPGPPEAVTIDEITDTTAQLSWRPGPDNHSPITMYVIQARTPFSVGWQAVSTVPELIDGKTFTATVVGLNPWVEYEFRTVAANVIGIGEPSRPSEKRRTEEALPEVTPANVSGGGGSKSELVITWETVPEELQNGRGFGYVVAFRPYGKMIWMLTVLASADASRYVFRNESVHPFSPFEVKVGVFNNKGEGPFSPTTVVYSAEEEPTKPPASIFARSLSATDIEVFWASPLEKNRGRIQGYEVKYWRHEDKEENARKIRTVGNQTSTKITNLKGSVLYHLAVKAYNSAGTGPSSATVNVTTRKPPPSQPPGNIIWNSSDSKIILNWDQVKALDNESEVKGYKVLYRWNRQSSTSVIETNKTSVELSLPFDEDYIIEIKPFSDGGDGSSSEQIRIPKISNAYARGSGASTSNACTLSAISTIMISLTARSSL
UniProt P33240, sequence (P33240 whole entry, looked up): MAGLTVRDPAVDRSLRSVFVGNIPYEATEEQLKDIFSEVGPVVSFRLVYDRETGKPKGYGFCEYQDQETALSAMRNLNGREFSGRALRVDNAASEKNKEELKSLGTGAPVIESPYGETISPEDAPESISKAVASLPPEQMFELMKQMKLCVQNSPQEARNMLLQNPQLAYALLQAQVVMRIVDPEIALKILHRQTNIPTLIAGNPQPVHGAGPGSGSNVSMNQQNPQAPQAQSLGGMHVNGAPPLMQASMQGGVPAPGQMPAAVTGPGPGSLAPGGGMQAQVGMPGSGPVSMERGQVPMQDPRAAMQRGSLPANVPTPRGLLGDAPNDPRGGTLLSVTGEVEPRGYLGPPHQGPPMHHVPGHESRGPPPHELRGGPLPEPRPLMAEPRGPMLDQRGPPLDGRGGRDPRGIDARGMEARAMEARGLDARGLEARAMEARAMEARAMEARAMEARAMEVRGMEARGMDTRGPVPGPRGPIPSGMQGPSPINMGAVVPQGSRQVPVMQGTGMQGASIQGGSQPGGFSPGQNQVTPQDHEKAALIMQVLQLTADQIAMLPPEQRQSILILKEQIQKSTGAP
UniProt Q15398, sequence (Q15398 whole entry, looked up): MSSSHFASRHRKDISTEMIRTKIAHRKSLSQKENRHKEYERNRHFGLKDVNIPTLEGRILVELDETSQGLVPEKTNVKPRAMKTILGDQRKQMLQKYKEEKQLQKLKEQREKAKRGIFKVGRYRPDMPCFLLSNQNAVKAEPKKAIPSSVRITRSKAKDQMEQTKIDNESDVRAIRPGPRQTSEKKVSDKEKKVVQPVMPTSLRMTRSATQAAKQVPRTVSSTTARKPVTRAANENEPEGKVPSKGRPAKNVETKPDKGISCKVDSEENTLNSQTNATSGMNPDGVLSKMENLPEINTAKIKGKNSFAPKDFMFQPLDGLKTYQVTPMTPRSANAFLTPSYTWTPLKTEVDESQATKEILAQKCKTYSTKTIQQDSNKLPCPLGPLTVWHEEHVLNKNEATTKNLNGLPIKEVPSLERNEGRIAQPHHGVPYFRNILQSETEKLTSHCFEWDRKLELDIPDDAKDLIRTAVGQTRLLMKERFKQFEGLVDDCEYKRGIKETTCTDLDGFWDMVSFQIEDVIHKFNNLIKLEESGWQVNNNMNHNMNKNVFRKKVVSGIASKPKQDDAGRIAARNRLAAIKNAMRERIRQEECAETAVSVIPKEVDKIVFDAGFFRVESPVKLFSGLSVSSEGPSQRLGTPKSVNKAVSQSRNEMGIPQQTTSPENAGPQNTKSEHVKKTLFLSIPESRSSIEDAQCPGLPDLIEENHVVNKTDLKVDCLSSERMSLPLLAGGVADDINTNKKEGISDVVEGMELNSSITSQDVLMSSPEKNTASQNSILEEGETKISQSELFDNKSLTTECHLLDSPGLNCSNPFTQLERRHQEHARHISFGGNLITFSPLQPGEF
UniProt Q9NQI0, sequence (Q9NQI0 whole entry, looked up): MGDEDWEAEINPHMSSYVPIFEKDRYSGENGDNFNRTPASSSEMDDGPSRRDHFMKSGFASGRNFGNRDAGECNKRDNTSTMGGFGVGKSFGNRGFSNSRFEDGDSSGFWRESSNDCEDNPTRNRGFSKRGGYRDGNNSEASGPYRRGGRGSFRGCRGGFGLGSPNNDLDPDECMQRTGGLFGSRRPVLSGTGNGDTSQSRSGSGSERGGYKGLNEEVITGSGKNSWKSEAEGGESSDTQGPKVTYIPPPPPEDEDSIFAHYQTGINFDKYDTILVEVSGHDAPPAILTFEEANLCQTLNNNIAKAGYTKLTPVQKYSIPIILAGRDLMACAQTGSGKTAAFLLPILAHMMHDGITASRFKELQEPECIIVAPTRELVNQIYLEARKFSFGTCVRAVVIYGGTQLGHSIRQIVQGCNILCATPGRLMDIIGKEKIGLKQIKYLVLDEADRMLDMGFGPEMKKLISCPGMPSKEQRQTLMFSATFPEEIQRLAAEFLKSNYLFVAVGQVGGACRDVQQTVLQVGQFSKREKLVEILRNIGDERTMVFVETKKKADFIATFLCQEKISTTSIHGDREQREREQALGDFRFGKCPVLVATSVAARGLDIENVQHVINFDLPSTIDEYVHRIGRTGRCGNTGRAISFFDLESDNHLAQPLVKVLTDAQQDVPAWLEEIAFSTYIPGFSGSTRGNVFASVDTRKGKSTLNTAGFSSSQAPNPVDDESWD
UniProt O94760, sequence (O94760 whole entry, looked up): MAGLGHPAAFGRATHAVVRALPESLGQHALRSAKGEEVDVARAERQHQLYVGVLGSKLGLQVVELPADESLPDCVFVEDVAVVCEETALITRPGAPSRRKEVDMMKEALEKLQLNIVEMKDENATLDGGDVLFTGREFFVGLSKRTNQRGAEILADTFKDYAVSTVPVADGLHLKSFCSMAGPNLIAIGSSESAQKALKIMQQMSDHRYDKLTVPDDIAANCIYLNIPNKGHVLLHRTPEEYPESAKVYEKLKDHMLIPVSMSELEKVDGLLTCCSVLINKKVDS
UniProt O76075, sequence (O76075 whole entry, looked up): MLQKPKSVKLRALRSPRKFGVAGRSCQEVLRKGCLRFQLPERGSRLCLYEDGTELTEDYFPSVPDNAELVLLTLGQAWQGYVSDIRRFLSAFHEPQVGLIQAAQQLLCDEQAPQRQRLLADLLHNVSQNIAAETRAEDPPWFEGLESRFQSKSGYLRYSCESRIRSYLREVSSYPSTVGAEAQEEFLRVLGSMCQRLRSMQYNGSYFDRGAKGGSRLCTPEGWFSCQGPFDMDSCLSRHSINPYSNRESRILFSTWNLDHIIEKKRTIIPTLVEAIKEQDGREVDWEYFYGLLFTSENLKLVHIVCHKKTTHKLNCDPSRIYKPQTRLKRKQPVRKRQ

Target	log2 fold change [1]	log2 fold change [2]	log2 fold change [3]	log2 fold change [4]	log2 fold change [5]	log2 fold change [6]	log2 fold change [7]	log2 fold change [8]	log2 fold change [9]	log2 fold change [10]	log2 fold change [11]	log2 fold change [12]	log2 fold change [13]	log2 fold change [14]	log2 fold change [15]	log2 fold change [16]	log2 fold change [17]	log2 fold change [18]	log2 fold change [19]	log2 fold change [20]
DFFB (UniProt O76075)	-0.042	-0.007	-0.022	-0.033	-0.022	-0.012	0.015	-0.006	0.011	0.231 (active)	0.003	-0.016	0.023	0.003	-0.008	0.015	0.049	-0.07	-0.028	-0.021
CSNK1G3 (UniProt Q9Y6M4)	0.032	0.064	0.014	0.069	0.03	0.018	-0.033	-0.005	0.459 (active)	-0.005	-0.155	0.118	0.026	0.214	-0.042	-0.032	-0.048	-0.003	-0.09	-0.021
DLGAP5 (UniProt Q15398)	-0.007	-0.021	0.01	0.004	-0.004	0.024	0	-0.016	-0.02	-0.001	0.02	0	-0.016	-0.029	-0.005	0.049	-0.014	0.001	-0.008	0.04
CSTF2 (UniProt P33240)	-0.023	0.011	0.014	-0.016	0.024	-0.009	-0.099	0.03	0.011	0.008	-0.006	-0.049	0.003	-0.025	0.044	0.051	0.033	0.036	0.03	-0.001
DENND4A isoform 2 (UniProt Q7Z401)	-0.067	-0.141	-0.024	0.077	-0.001	0.013	0.032	-0.018	0.17	-0.041	-0.034	0.001	-0.038	-0.206	-0.067	0.045	-0.027	-0.009	-0.064	0.203
CYP24A1 (UniProt Q07973)	-0.258	0.163	-0.021	-0.158	0.226	0.011	0.043	0.049	0.13	-0.05	-0.099	0.015	-0.289	-0.462 (active)	0.077	0.235	-0.02	0.006	-0.209	0.325
CNOT4 isoform 6 (UniProt O95628)	0.015	-0.011	-0.009	0.001	-0.069	0.076	-0.051	-0.003	-0.041	-0.007	0.039	-0.06	0.146	-0.093	-0.011	0.075	-0.027	-0.234 (active)	-0.054	0.028
DIAPH1 (UniProt O60610)	0.03	0	-0.003	-0.018	-0.013	0.003	0.051	0.005	0.006	-0.001	-0.007	0.014	0.004	0.06	-0.006	-0.063	0.004	-0.003	-0.001	-0.021
DDAH1 (UniProt O94760)	0.015	0.007	0.037	0.014	-0.002	0	0.009	–	0.003	–	0.011	–	0	0.059	0.186	-0.039	-0.044	-0.058	–	0.196
CNTN4 (UniProt Q8IWV2)	-0.148	0.185	0.021	-0.104	–	-0.193	0.124	-0.074	0.03	-0.022	-0.052	-0.066	-0.268	-0.432	–	0.545	-0.182	-0.067	-0.145	0.484
CLCN3 isoform 2 (UniProt P51790)	-0.02	0.02	0.024	-0.015	0.033	0.041	0.022	-0.007	-0.002	0.005	0.047	–	-0.047	-0.075	0.034	-0.018	-0.011	0.026	-0.005	0.024
CNOT4 isoform 9 (UniProt O95628)	-0.351	0.04	-0.087	-0.085	-0.047	0.037	0.003	–	0.002	–	-0.006	-0.014	0.077	-1.01 (active)	-0.009	0.298	0.04	-0.184	-0.031	0.271
DCTN1 (UniProt Q14203)	0.03	-0.048	0.009	0.008	-0.02	0.008	0.119	-0.019	0.01	-0.002	-0.005	-0.021	-0.005	0.027	0.001	-0.029	-0.002	-0.013	-0.023	-0.005
DBF4 (UniProt Q9UBU7)	-0.118	-0.072	-0.025	-0.023	-0.058	0.04	-0.072	-0.028	–	-0.029	–	0	-0.031	-0.409 (active)	0.004	0.059	-0.009	-0.018	-0.028	0.035
DDX4 (UniProt Q9NQI0)	-0.234	-0.173	-0.05	-0.058	-0.116	-0.047	-0.02	0.032	-0.007	0.021	-0.045	0.035	–	-0.481 (active)	0.02	0.132	0.078	–	-0.167	0.174
